This note sets out measurements from the supplement of paper PMC5641865, “A screen for kinase inhibitors identifies antimicrobial imidazopyridine aminofurazans as specific inhibitors of the Listeria monocytogenes PASTA kinase PrkA” (The Journal of Biological Chemistry, 2017).

Molecules are shown by their SMILES. ± gives the standard deviation of the averaged measurements.
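Also: End-point A600 read in BHI broth at 37 °C with 2% DMSO, inhibition computed as (1 − OD with compound plus ceftriaxone ÷ OD with ceftriaxone only) × 100.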

The subject of the assay is Listeria monocytogenes 10403S. Briefly: growth inhibition relative to ceftriaxone-alone control; higher = stronger potentiation of ceftriaxone growth inhibition. The conditions noted are these: 10 µM; ceftriaxone 1 ug/ml; 12 h.
Regarding `C=CC(=O)Nc1cc2c(Nc3ccc(F)c(Cl)c3)ncnc2cc1OCCCN1CCOCC1` [CI-1033 (Canertinib)], the growth inhibition was found to be 21.5 ± 6.1%.

Turning to `CN(C)c1cc2c(Nc3ccc4nc(Cc5ccccc5)[nH]c4c3)ncnc2cn1`, the growth inhibition is -14.1 ± 8.1%.

For `COc1cccc(-n2ncc3c(N/N=C/c4ccncc4)ncnc32)c1`, the growth inhibition is -5.6 ± 4.6%.

`COc1ccc2cc(-c3c(-c4ccncc4)nc(-c4ccc([S+](C)[O-])cc4C)n3C)ccc2c1` (stereo not given): the growth inhibition was determined as 17.6 ± 9%.

`NCC(=O)Nc1ccc(-n2nc(C(F)(F)F)cc2-c2ccc3c(ccc4ccccc43)c2)cc1`: the growth inhibition amounted to 85.45 ± 0.52%.

As for `CCn1c(-c2nonc2N)nc2c(C#CC(C)(C)O)nc(OCCNC)cc21`, the growth inhibition turned out to be 41.3 ± 18%.

With `CCCCCCCCCCCCc1ccc(S(=O)(=O)Nc2nncs2)cc1`, the growth inhibition came out at 93.5 ± 11%.

In the case of `CC(=O)Nc1cccc(C#Cc2cncnc2Nc2ccc(OCc3cccc(F)c3)c(Cl)c2)c1`, the growth inhibition is -15 ± 2.5%.

For the compound `ON=C1CCc2cc(-c3nc(C4CCNCC4)[nH]c3-c3ccncc3)ccc21`, the growth inhibition was 7.4 ± 4.8%.

With `O=C(Nc1n[nH]c2cc(-c3ccc(F)cc3)ccc12)C1CC1`, the growth inhibition was -9.6 ± 16%.

Consider `COC(=O)Nc1nc2ccc(S(=O)(=O)c3ccc(NC(=O)Nc4cc(C(F)(F)F)ccc4F)cc3)cc2[nH]1`, for which the growth inhibition was -13.3 ± 8.2%.

For the compound `CC(C)CC(=O)Nc1n[nH]c2c1CN(C(=O)C1CCN(C)CC1)C2(C)C`, the growth inhibition was -44.3 ± 75%.

`O=C1NC(=O)/C(=C/c2ccc(-c3ccc(F)cc3O)o2)S1`: the growth inhibition was found to be 70.7 ± 9.8%.

On to `FC(F)(F)c1ccc(Nc2nc3ccc(Oc4ccnc(-c5ncc(C(F)(F)F)[nH]5)c4)cc3[nH]2)cc1` [Raf265 Derivative], for which the growth inhibition came out at 49.3 ± 21%.

`O=C(NC[C@H](O)CO)c1ccncc1Nc1ccc(I)cc1F`: the growth inhibition was 1.43 ± 12%.
